Results filed as inconclusive are left out. A number with no mark means an inactive call. Calls follow the shape of the dose curve; as a rule, active = well fitted activation curve with a large enough effect in the repeat runs; inconclusive = weak or mixed curves; inactive = flat fitted curve, though single readings scatter.
Test: A CellTox Green Cytotoxicity Assay to monitor cytotoxicity in HEK293 cells - 32 hour (AID 1224881); also: nearly all actives have a fitted effect of over 40% in size
Settings: CellTox Green fluorescence; series mostly up to 76.8 µM; cytotoxicity increase: at the top concentration
Text: National Center for Advancing Translational Sciences [NCATS]
NIH Chemical Genomics Center [NCGC]
U.S. Environmental Protection Agency [EPA]
National Institutes of Environmental Health Sciences [NIEHS]
National Toxicology Program [NTP]
Cell-based models are critical for drug discovery. Determining the natural cytotoxic effects resulting from test compounds is an essential research activity. A CellTox Green Cytotoxicity Assay to monitor cytotoxicity in real time of continues cell culture during 40 hours of the compound treatment was used to screen Tox21 10K library compounds in Hek293 cells. CellTox Green Cytotoxicity Assay is a nonlytic, homogeneous, biofluorescent method to measure cytotoxicity in cell culture after experimental manipulation. The assay system uses a proprietary asymmetric cyanine dye that is excluded from viable cells but preferentially stains the dead cell's DNA. […] Viable cells produce no appreciable increases in fluorescence. Therefore, the fluorescence signal produced by the binding interaction with dead cell DNA is proportional to cytotoxicity.
The mixture of Hek293 cell suspension and reagents were dispensed at 600cells/6 ul/well in 1536-well tissue culture treated black solid bottom plates using a Multidrop dispenser. After the assay plates were incubated at a 37 C/5% CO2 incubator for 5 hours, 23 nL of compounds dissolved in DMSO, positive and negative controls was transferred to the assay plate by a pintool work station. The plates were incubated at 37 C for 40 hours. The fluorescence intensity were measured at 0h, 8h, 16h, 24h, 32h and 40h time points using ViewLux plate reader during compound treatment.
% is scaled to controls: 0 for no effect and ±100 for the full control effect.

Row | SMILES | cytotoxicity increase
1 | Cc1ccc(Cl)cc1N | -3.01%
2 | N[C@@H](Cc1cc(I)c(O)c(I)c1)C(=O)O | 10.8% [at 35.3 µM]
3 | CCOc1ncc(F)c(=O)[nH]1 | 2.23% [at 35.3 µM]
4 | Nc1ccn([C@H]2CS[C@@H](CO)O2)c(=O)n1 | -0.53%
5 | Cc1ccc2c(c1)CCCN2 | -6.3%
6 | O=NN(CCCl)C(=O)NCCCl | 4.15% [at 35.3 µM]
7 | O=C1OC(=O)c2c(Br)c(Br)c(Br)c(Br)c21 | 17%
8 | Cc1c(C2(c3cc(Br)c(O)c(Br)c3C)OS(=O)(=O)c3ccccc32)cc(Br)c(O)c1Br | -17%
9 | CCOC(=O)c1ccc(NC(=O)CN2CCCCC2)cc1 | -23.9% [at 35.3 µM]
10 | O=C1NC(=O)c2cccc3cccc1c23 | 2.12%
11 | CC1=CC[C@@]23C[C@@H]1C(C)(C)[C@@H]2CC[C@H]3C | 26%
12 | CC(=O)OCCC1CCCCC1 | -7.25%
13 | COC(OC)OC | 5.68%
14 | C=CCOC(=O)COCCC(C)C | -15.9%
15 | COc1ccc(C(=O)NCc2ccc(OCCN(C)C)cc2)cc1OC | 2.21% [at 35.3 µM]
16 | Cc1cccc(C)c1NC(=O)c1cc(S(N)(=O)=O)c(Cl)cc1O | -9.18% [at 35.3 µM]
17 | C=Cc1ccc(OC(C)=O)cc1 | 28.7%
18 | FC(F)(F)C(F)(F)C(F)(F)C(F)(F)CCI | -4.52% [at 35.3 µM]
19 | Cc1ccc(NC(=O)N(C)C)cc1NC(=O)N(C)C | 2.5%
20 | CCCCC[C@H](O)/C=C/[C@H]1[C@H](O)CC(=O)[C@@H]1C/C=C\CCCC(=O)O | 2.97% [at 35.3 µM]

Row | SMILES | cytotoxicity increase
21 | O=C(O)c1ccc(O)cc1O | -7.89%
22 | NC(=O)CCCCC(N)=O | -1.06%
23 | CCCC(=O)OC(=O)CCC | 0.382%
24 | COC(CC(C)CCCC(C)(C)O)OC (stereo not given) | -2.13%
25 | CN1C(CSCC(F)(F)F)Nc2cc(Cl)c(S(N)(=O)=O)cc2S1(=O)=O (stereo not given) | -17.4% [at 35.3 µM]
26 | COc1ccc2nc(S(=O)Cc3ncc(C)c(OC)c3C)[nH]c2c1 (stereo not given) | 2.62%
27 | CCNc1nc(N)nc(Cl)n1 | -8.18%
28 | COc1cc(OC)c2ccc(=O)oc2c1 | -7.45%
29 | O=C(CCS)OCC(COC(=O)CCS)(COC(=O)CCS)COC(=O)CCS | 3.43%
30 | Nc1c(Cl)cc(Cl)cc1[N+](=O)[O-] | 1.71%
31 | CCCCCCCCCCCCCCN(C)C | -32.2% [at 15.8 µM]
32 | CC(C)(C)CCCCCCOC(=O)c1ccccc1C(=O)OCCCCCCC(C)(C)C | -5.38%
33 | COc1cc(NC(C)CCCN)c2ncccc2c1 (stereo not given) | -5.56% [at 35.3 µM]
34 | CC1CCCO1 (stereo not given) | -4.1%
35 | CC(C)(O)c1coc(S(=O)(=O)NC(=O)Nc2c3c(cc4c2CCC4)CCC3)c1 | -28.4%
36 | COc1ccc(/C=C/C(=O)c2ccc(OC)cc2OC)cc1 | -18.3% [at 35.3 µM]
37 | CCN(Cc1cccc(S(=O)(=O)O)c1)c1ccc(C(=C2C=CC(=[N+](CC)Cc3cccc(S(=O)(=O)O)c3)C=C2)c2ccccc2S(=O)(=O)[O-])cc1 | -14.5% [at 35.3 µM]
38 | ClC1=C(Cl)C1(Cl)Cl | -8.73%
39 | O=S(=O)(O)CO | -10%
40 | CC(=O)NNC(C)=O | -16.5%

Reference: PubChem BioAssay (Tox21)
